Test results published in PubChem BioAssay (NCATS).
Inconclusive results are not listed. A number with no mark means an inactive call. Calls come from the whole dose curve; as a rule, active = well fitted inhibition curve with a large enough effect; inconclusive = small, poorly fitted or top-dose-only effect; inactive = flat fitted curve, though single readings scatter.

Molecular target: Aldehyde dehydrogenase, mitochondrial (Homo sapiens) (UniProt P05091)
Test: qHTS for Inhibitors of the Aldehyde Dehydrogenase Family (ALDH2) Primary screen (AID 2061308);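 note: plate controls were vehicle for no effect and reference inhibitor for full effect; nearly all actives have a fitted effect of over 55% in size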
Settings: ALDH2 enzyme inhibition qHTS, 1536-well; series mostly up to 56 µM; activity change, negative = inhibition: at the top concentration

Going from CC/C=C\CCO[C@@H]1O[C@H](CO[C@@H]2OC[C@H](O)[C@H](O)[C@H]2O)[C@@H](O)[C@H](O)[C@H]1O to CC1=C(CCC(C)O[C@@H]2O[C@H](CO)[C@@H](O)[C@H](O)[C@H]2O)C(C)(C)CCC1=O (stereo not given in full), the “activity change, negative = inhibition” value rises from -3.72% to 0.647%.

First: COc1cc2ncnc(Nc3ccc(O)cc3)c2cc1OC
Second: CC1(C)CCC[C@@]2(C)[C@H]1[C@H](O)C=C1COC(=O)[C@@]12O
The “activity change, negative = inhibition” value of the first is higher: -5.53% for the first, -9.07% for the second.

First: COc1cc(O)cc(O[C@@H]2O[C@H](CO)[C@@H](O[C@@H]3OC[C@](O)(CO)[C@H]3O)[C@H](O)[C@H]2O)c1OC
Second: C=C[C@H]1[C@H](O[C@@H]2O[C@H](CO)[C@@H](O)[C@H](OC(=O)/C=C/c3ccc(O)c(OC)c3)[C@H]2O)OC=C2C(=O)OCC[C@]21O
The “activity change, negative = inhibition” value of the first is higher: 2.86% [at 28 µM] for the first, -6.6% [at 28 µM] for the second.

CC(/C=C/C1(O)C2(C)COC1(C)CC(=O)C2)O[C@@H]1O[C@H](CO)[C@@H](O)[C@H](O)[C@H]1O (stereo not given in full) was tested, and the “activity change, negative = inhibition” value was -1.62% [at 28 µM].

Compared with COc1cc(C2Oc3c(OC)cc(/C=C/C(=O)OC[C@H]4O[C@@H](OC(C)(C)C(=O)O)[C@H](O)[C@@H](O)[C@@H]4O)cc3C2CO)ccc1O (stereo not given in full), C[C@@H]1O[C@@H](O[C@H]2[C@@H]3C=CO[C@@H](O[C@@H]4O[C@H](CO)[C@@H](O)[C@H](O)[C@H]4O)[C@@H]3[C@@]3(CO)O[C@@H]23)[C@H](O)[C@H](OC(=O)/C=C/c2ccc(O)c(O)c2)[C@H]1O is lower in “activity change, negative = inhibition” value: -3.72% [at 16.9 µM] for the first, -3.93% [at 16.9 µM] for the second.

With CC1(C)CC[C@]2(C(=O)O[C@@H]3O[C@H](CO)[C@@H](O)[C@H](O)[C@H]3O)CC[C@]3(C)C(=CCC4[C@@]5(C)C[C@@H](O)[C@H](O)C(C)(C)C5[C@H](O)C[C@]43C)[C@@H]2[C@@H]1O (stereo not given in full) the “activity change, negative = inhibition” value was 24.4% [at 16.9 µM].
